Assay outcomes from PubChem.
In the library only some 7.9% were active in any assay of this set; here they are far more common.
FMDV antiviral: High Throughput Screening for Foot and Mouth Disease Virus Antivirals; FMDV antiviral cell-based qHTS; 410,000 compounds, 1.2% hits; Potency, µM (highest dose often 57.9 µM), for inactives: top-dose activity change, negative = inhibition, hits mostly inhibitors; calls by dose curve; tested in HEK293T cells; note: read-out not given here; potency is the fitted concentration of half-maximal effect; nearly all actives have a fitted effect of over 45% in size
HCMV antiviral: qHTS Assay for inhibitors of the human cytomegalovirus (HCMV). HFF cells, HCMV-luciferase reporter, 72 h; hits give low values. activity change, negative = inhibition, % at 57.5 µM. 410,000 compounds, 4.5% hits. AID 1259415, 2018; in the data active = activity change below about -60%; inconclusive = no clear call, values can overlap the other calls; inactive = above about -39%
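Inhibition of viral replication was scored as loss of reporter luminescence in HFFs infected with HCMV-luciferase (MOI 1 PFU/cell) for 72 h; compounds tested at 2 doses, normalized to buffer and Salinomycin controls.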
Marburg entry inh: qHTS for inhibitors of binding or entry into cells for Marburg Virus; AID 540276, 2011; Marburg virus pseudotyped entry inhibition, cell reporter; 300,000 compounds, 1.8% hits; Potency, µM (series often up to 37.8 µM), without a hit: at the top dose activity change, negative = inhibition, usual class: inhibitors; calls by dose curve; tested in HEK293 cells; note: potency is the fitted concentration of half-maximal effect
LASV entry inh: qHTS for Inhibitors of binding or entry into cells for Lassa Virus. Lassa virus pseudotype entry inhibition, cell reporter. Potency, µM (series often up to 37.9 µM), without a hit: top-dose activity change, negative = inhibition, actives largely listed as inhibitors. 300,000 compounds, 1.2% hits. AID 540256, 2011; calls by dose curve; tested in HEK293 cells; note: potency is the fitted concentration of half-maximal effect; nearly all actives have a fitted effect of over 50% in size
HCV inhibitor: qHTS Assay for Inhibitors of Hepatitis C Virus (HCV); 340,000 compounds, 3.4% hits; Huh7.5.1 HCVcc-Cre infection, luciferase reporter, 44 h; AID 651820, 2012; Potency, µM (series often up to 41.8 µM), for the others: top-dose activity change, negative = inhibition, hits mostly inhibitors; active = well fitted inhibition curve with a large enough effect; inconclusive = small, poorly fitted or top-dose-only effect, or another doubt; inactive = no such curve, though single readings can be large or run the other way; note: potency is the fitted concentration of half-maximal effect
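Cells seeded at 1,000/well and cultured 4 h, then compounds added followed by HCVcc-Cre virus (~0.5 moi). After 44 h further culture, luciferase substrate was added, plates held 15 min at room temperature, and luminescence read for 15 sec.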
Numbers without * were called inactive; ! = repeats disagree; [ ] = dose if it differs, or a comment. % is set by controls: 0 for no effect and ±100 for the full control effect.

How did COc1ccccc1CN1CCCCC1c1cccnc1 (stereo not given) do in these assays?
FMDV antiviral: 8.0%; HCMV antiviral: -86.3*; Marburg entry inh: 33.7%; LASV entry inh: -6.0%; HCV inhibitor: -7.4%

What do the screens show for `COc1cc(C(=S)N2CCCC2)cc(OC)c1OS(=O)(=O)c1ccc(NC(C)=O)cc1`?
FMDV antiviral: -16.4%; HCMV antiviral: -22.9; Marburg entry inh: 6.6%; LASV entry inh: inconclusive; HCV inhibitor: -26.5%

What do the screens show for `C=Cc1cccc(NC(=O)c2ccc(NC(=O)c3ccco3)cc2)c1`?
FMDV antiviral: -4.8%; HCMV antiviral: inconclusive; HCV inhibitor: 11.2µM*

How did CC(=O)N(O)c1ccc(C=Cc2ccccc2)cc1 do in these assays?
FMDV antiviral: 44.4%; HCMV antiviral: -98.8*

What do the screens show for `CC1CN(C(=O)c2cccn(Cc3c(Cl)cccc3Cl)c2=O)CC(C)O1` (stereo not given)?
FMDV antiviral: 8.6%; HCMV antiviral: -18.2; Marburg entry inh: 0.4%[46.1 µM]; LASV entry inh: 4.8%[46.1 µM]; HCV inhibitor: 2.8%

How did Cc1cccc(N2CCN(S(=O)(=O)c3ccc4oc(=O)c5ncn(C)c5c4c3)CC2)c1C do in these assays?
FMDV antiviral: 4.3%; HCMV antiviral: -4.6; Marburg entry inh: -12.2%[46.1 µM]; LASV entry inh: 16.3%[46.1 µM]

What do the screens show for `N/C(=N\NC(=O)c1sccc1OCc1ccc(Cl)cc1Cl)c1ccccn1`?
FMDV antiviral: -17.1%; HCMV antiviral: inconclusive; Marburg entry inh: 8.91µM*; LASV entry inh: inconclusive; HCV inhibitor: inconclusive

What do the screens show for `Cc1cc(C)cc(-n2c(SCC(=O)N3CCc4ccccc43)nc3c([nH]c4ccccc43)c2=O)c1`?
FMDV antiviral: -7.0%; HCMV antiviral: 14.7; LASV entry inh: 19.2%[46.1 µM]

What do the screens show for `CCOC(=O)c1c(C)[nH]c(C)c1C(=O)COc1ccc(NC(=O)c2ccco2)cc1`?
FMDV antiviral: -27.7%; HCMV antiviral: -64.4*; Marburg entry inh: -1.5%; LASV entry inh: -19.4%; HCV inhibitor: -14.3%

How did CCS(=O)(=O)N1CCN=C1SCc1ccc(F)cc1 do in these assays?
FMDV antiviral: -4.3%; HCMV antiviral: inconclusive; HCV inhibitor: 4.5%

How did C=Cn1cc[n+](CC(=O)c2ccc(Br)cc2)c1 do in these assays?
FMDV antiviral: 9.5%; HCMV antiviral: 3.8; HCV inhibitor: 12.4%

How did CCN(c1cccc(C)c1)S(=O)(=O)c1ccc(-c2cc(C)no2)s1 do in these assays?
FMDV antiviral: -23.5%; HCMV antiviral: -65.4*; HCV inhibitor: 15.3%

What do the screens show for `CCCCCCCCn1cnc2c(N)c(C)c(C)cc21`?
FMDV antiviral: -28.0%; HCMV antiviral: -12.9; Marburg entry inh: inconclusive; LASV entry inh: inconclusive; HCV inhibitor: 1.58µM*

How did O=C(NCCNC(=O)c1ccccc1O)c1ccccc1O do in these assays?
FMDV antiviral: -18.2%; HCMV antiviral: inconclusive; HCV inhibitor: -4.0%

Results for Cc1onc(-c2c(F)cccc2Cl)c1C(=O)N(C)CCc1ccccn1 ?
FMDV antiviral: -20.6%; HCMV antiviral: -38.1; Marburg entry inh: 26.4%; LASV entry inh: -15.6%; HCV inhibitor: 20.7%

What do the screens show for `CCC(C)NC(=O)CCC(=O)OC1O[C@H]2OC3(C)CC[C@H]4[C@H](C)CCC(C1C)C24OO3` (stereo not given in full)?
FMDV antiviral: -17.0%; HCMV antiviral: -75.5*; HCV inhibitor: inconclusive

How did Cc1cc(C(=O)NCC2CCC3(CCN(Cc4ccc(F)cc4)CC3)O2)n(C)n1 (stereo not given) do in these assays?
FMDV antiviral: -11.6%

Results for O=C(CNC(=O)c1ccccc1)NCCCSc1ccccc1 ?
FMDV antiviral: 38.7%; HCMV antiviral: 28.9; Marburg entry inh: 0.4%; LASV entry inh: 2.5%; HCV inhibitor: 0.7%

How did COC(=O)C(Cc1ccc(N(CCCl)CCCl)cc1)N=Cc1ccccc1O (stereo not given) do in these assays?
FMDV antiviral: inconclusive; HCMV antiviral: -103.5*; Marburg entry inh: inconclusive; LASV entry inh: inconclusive; HCV inhibitor: inconclusive

What do the screens show for `CCO[C@@H]1OC(C(=O)NCc2nc3ccccc3[nH]2)=C[C@H](C(C)(C)C)[C@H]1CCCO`?
FMDV antiviral: -28.9%; HCMV antiviral: -79.9*; HCV inhibitor: -8.6%

How did O=C(/C=C\c1ccccc1)Nc1ccc(NC(=O)c2ccco2)cc1 do in these assays?
FMDV antiviral: -21.3%; HCMV antiviral: -100.9*; Marburg entry inh: -13.3%[14.2 µM]; LASV entry inh: -26.8%; HCV inhibitor: inconclusive

How did CCc1ccc(NC(=O)CSC2=C(C#N)[C@H](c3ccco3)C3=C(CCCC3=O)N2)cc1 do in these assays?
Marburg entry inh: -28.9%

What do the screens show for `O=C(/C=C/c1cccc(Cl)c1)c1ccc([N+](=O)[O-])o1`?
FMDV antiviral: 11.2µM*; HCMV antiviral: -99.8*; HCV inhibitor: 2.51µM*

Results for Cc1cc(C)c(NC(=O)CSc2nc3ccccc3c(=O)n2CCCN2CCOCC2)c(C)c1 ?
FMDV antiviral: -12.6%; HCMV antiviral: -8.2; HCV inhibitor: 2.0%

Results for Cc1nn(-c2ccccc2)c(C)c1C(=O)OCC(N)=O ?
FMDV antiviral: 10.0%; HCMV antiviral: -30.1; HCV inhibitor: 7.8%

How did N/C(=N\O)c1cn(Cc2ccccc2Cl)c2ccccc12 do in these assays?
FMDV antiviral: inconclusive; HCMV antiviral: -70.7*; Marburg entry inh: inconclusive; LASV entry inh: -16.2%; HCV inhibitor: -19.4%

What do the screens show for `OCc1ccc(-c2nn(Cc3ccccc3)c3ccccc23)o1`?
FMDV antiviral: -0.8%; HCMV antiviral: inconclusive; Marburg entry inh: 2.59µM*; LASV entry inh: 2.91µM*; HCV inhibitor: inconclusive

How did CCOc1ccc(C(=O)N(CC(=O)Nc2cccc(C)c2C)CC2CCCO2)cc1OC (stereo not given) do in these assays?
FMDV antiviral: 13.5%; HCMV antiviral: active; Marburg entry inh: 5.2%; LASV entry inh: 0.4%; HCV inhibitor: 6.7%

Results for CCc1ccccc1NNC(=O)c1snnc1C ?
FMDV antiviral: -13.4%; HCMV antiviral: -23.4; Marburg entry inh: inconclusive; LASV entry inh: inconclusive; HCV inhibitor: -31.6%

Results for CC(c1ccon1)N(C)C(=O)c1cnn(-c2ncc3c(n2)-c2ccccc2CC3)c1C1CC1 (stereo not given) ?
FMDV antiviral: 24.8%

How did O=C1Nc2ccccc2O/C1=C\c1ccccc1Br do in these assays?
FMDV antiviral: -6.7%; HCMV antiviral: 66.1; Marburg entry inh: 11.1%[46.1 µM]; LASV entry inh: 19.2%[46.1 µM]; HCV inhibitor: -28.2%
